# Assay results taken from PubChem BioAssay (EPA / NIEHS).
# Calls of active or inactive are those of the source. How the source made its calls: active means hit-call score of the fitted dose curve at least 0.9, where 1 is the maximum; inactive means score below 0.9.
# Read-out: Tumor necrosis factor receptor superfamily member 6 (Homo sapiens) (UniProt P25445)
# Test: LTEA_HepaRG_FAS: Life Technologies and Expression Analysis (LTEA) Assay for Fas cell surface death receptor (FAS) using HepaRG (AID 2283447)
# Conditions: mRNA level, 48 h; actives raise or lower the signal
# In short: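 Differentiated HepaRG cells in serum-free induction medium were exposed 48 h to 8 half-log concentrations up to 100 uM in 0.5% DMSO, in duplicate. FAS mRNA was measured by qRT-PCR normalised to ACTB, GAPDH and POLR2A; bidirectional fit versus DMSO.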
# Fatty acid synthase (Homo sapiens), sequence (P49327 whole entry, looked up): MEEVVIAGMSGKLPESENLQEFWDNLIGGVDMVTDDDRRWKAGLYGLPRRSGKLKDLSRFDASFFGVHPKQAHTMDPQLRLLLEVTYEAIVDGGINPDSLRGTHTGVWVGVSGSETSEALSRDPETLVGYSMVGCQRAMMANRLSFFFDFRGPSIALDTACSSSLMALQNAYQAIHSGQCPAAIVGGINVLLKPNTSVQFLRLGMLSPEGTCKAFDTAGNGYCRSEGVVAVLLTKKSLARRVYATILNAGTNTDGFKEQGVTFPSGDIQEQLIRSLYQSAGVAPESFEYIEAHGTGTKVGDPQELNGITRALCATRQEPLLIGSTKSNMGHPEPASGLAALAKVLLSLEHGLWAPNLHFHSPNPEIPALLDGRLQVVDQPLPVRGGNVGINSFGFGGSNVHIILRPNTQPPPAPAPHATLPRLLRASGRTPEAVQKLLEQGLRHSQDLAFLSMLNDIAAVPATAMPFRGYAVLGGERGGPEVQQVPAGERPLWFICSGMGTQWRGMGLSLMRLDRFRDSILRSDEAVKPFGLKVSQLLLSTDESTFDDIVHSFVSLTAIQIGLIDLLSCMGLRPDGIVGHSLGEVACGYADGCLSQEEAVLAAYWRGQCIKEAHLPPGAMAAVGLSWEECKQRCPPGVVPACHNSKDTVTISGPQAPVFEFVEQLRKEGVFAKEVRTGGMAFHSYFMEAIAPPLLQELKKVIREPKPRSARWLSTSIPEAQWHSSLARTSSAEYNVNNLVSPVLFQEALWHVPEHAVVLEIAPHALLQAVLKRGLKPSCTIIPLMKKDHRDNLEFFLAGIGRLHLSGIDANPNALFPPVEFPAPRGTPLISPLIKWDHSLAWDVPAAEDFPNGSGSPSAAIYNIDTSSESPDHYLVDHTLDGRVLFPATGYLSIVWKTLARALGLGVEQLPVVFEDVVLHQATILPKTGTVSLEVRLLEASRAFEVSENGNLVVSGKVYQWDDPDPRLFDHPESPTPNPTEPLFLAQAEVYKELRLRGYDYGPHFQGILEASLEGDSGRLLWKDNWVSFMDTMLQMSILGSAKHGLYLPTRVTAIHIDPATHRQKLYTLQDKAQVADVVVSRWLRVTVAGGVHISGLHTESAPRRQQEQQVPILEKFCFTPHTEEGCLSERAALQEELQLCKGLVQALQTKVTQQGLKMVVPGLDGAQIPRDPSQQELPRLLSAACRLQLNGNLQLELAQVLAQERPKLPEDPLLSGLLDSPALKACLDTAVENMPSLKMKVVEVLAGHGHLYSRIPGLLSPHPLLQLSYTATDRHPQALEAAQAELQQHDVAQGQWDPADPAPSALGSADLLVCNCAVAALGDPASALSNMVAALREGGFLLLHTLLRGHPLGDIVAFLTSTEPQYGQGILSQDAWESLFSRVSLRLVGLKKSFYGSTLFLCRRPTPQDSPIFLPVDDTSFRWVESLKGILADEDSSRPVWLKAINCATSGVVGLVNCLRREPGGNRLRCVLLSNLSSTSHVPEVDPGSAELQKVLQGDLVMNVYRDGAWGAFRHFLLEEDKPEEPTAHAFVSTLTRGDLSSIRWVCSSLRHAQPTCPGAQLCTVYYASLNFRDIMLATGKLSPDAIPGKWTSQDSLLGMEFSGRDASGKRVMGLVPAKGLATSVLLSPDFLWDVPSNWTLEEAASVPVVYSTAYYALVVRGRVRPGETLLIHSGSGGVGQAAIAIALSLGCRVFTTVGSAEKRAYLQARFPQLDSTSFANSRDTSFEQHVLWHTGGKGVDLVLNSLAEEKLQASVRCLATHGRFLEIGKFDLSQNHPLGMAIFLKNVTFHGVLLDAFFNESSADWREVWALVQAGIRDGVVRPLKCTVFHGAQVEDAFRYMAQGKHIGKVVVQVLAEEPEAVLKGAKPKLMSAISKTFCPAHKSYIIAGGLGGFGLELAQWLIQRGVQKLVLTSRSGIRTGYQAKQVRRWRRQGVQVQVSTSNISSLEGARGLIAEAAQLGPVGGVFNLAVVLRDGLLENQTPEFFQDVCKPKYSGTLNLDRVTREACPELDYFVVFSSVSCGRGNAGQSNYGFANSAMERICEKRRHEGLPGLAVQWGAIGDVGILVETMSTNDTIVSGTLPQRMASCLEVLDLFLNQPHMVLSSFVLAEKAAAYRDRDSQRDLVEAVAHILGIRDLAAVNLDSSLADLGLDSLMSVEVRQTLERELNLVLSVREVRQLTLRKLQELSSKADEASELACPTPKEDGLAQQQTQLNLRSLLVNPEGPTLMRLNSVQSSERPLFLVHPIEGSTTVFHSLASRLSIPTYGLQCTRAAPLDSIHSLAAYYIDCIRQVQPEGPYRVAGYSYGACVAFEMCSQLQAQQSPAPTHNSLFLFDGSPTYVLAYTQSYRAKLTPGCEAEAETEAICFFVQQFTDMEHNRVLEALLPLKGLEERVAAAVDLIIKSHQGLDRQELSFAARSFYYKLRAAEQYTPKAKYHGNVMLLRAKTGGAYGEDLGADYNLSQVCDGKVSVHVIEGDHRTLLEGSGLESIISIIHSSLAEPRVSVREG
row,SMILES,outcome
1,O=c1[nH]c(=O)[nH]c(=O)[nH]1,inactive
2,O=[N+]([O-])c1ccc(O)c([N+](=O)[O-])c1,inactive
3,O=C(O)C(F)(F)C(F)(F)C(F)(F)C(F)(F)C(F)(F)C(F)(F)C(F)(F)C(F)(F)C(F)(F)C(F)(F)F,inactive
4,Cc1ccccc1N,inactive
5,O=C(O)C(F)(F)C(F)(F)C(F)(F)C(F)(F)C(F)(F)C(F)(F)F,inactive
6,CCC(=O)C(CC(C)N(C)C)(c1ccccc1)c1ccccc1 (centres undefined),inactive
7,O=C1C2(Cl)C3(Cl)C4(Cl)C(Cl)(Cl)C5(Cl)C3(Cl)C1(Cl)C5(Cl)C24Cl (centres undefined),inactive
8,CN(C)N=O,inactive
9,Oc1cccc2cccnc12,inactive
10,C=CC(=O)OCCCCCC(C)C,inactive
11,CC(C)(C)c1cc(O)ccc1O,inactive
12,CC(C)(c1ccccc1)c1ccc(O)c(C(C)(C)c2ccccc2)c1,inactive
13,NC(=O)O,inactive
14,CC(C)(OO)c1ccccc1,inactive
15,ClC1(Cl)C2(Cl)C3(Cl)C4(Cl)C(Cl)(Cl)C5(Cl)C3(Cl)C1(Cl)C5(Cl)C24Cl (centres undefined),inactive
16,CC(C)(C)CC(C)(C)c1ccc(O)cc1,inactive
17,Cn1sc(Cl)cc1=O,inactive
18,CCC(C)(C)c1ccc(O)c(C(C)(C)CC)c1,inactive
19,CCN1CCC2(CC1)COc1cc3c(cc12)N(C(=O)c1ccc(-c2ccc(-c4nnc(C)o4)cc2C)cc1)CC3,inactive
20,ClCC(Cl)CCl,inactive

# Read-out: Fatty acid synthase (Homo sapiens) (UniProt P49327)
# Test: LTEA_HepaRG_FASN: Life Technologies and Expression Analysis (LTEA) Assay for Fatty Acid Synthase (FASN) using HepaRG (AID 2283448);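 on AC50: differentiated human HepaRG liver cells in serum-free induction medium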
# Conditions: mRNA level, 48 h; actives raise or lower the signal
# In short: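 Differentiated HepaRG cells in serum-free induction medium exposed 48 h in duplicate to eight half-log concentrations, top 100 uM, 0.5% DMSO. FASN mRNA by qRT-PCR normalised to ACTB, GAPDH, POLR2A; bidirectional fit versus DMSO.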
SMILES,outcome,AC50
O=c1[nH]c(=O)[nH]c(=O)[nH]1,inactive,
O=[N+]([O-])c1ccc(O)c([N+](=O)[O-])c1,,13.1 µM (active)
O=C(O)C(F)(F)C(F)(F)C(F)(F)C(F)(F)C(F)(F)C(F)(F)C(F)(F)C(F)(F)C(F)(F)C(F)(F)F,inactive,
Cc1ccccc1N,inactive,
O=C(O)C(F)(F)C(F)(F)C(F)(F)C(F)(F)C(F)(F)C(F)(F)F,inactive,
CCC(=O)C(CC(C)N(C)C)(c1ccccc1)c1ccccc1 (centres undefined),inactive,
O=C1C2(Cl)C3(Cl)C4(Cl)C(Cl)(Cl)C5(Cl)C3(Cl)C1(Cl)C5(Cl)C24Cl (centres undefined),,93.5 µM (active)
CN(C)N=O,inactive,
Oc1cccc2cccnc12,inactive,
C=C(C)C(=O)[O][Sn]([CH2]CCC)([CH2]CCC)[CH2]CCC,inactive,
C=CC(=O)OCCCCCC(C)C,inactive,
CC(=O)[O][Hg][c]1ccccc1,,2.25 µM (active)
CC(C)(C)c1cc(O)ccc1O,inactive,
NC(=O)O,inactive,
CC(C)(OO)c1ccccc1,inactive,
ClC1(Cl)C2(Cl)C3(Cl)C4(Cl)C(Cl)(Cl)C5(Cl)C3(Cl)C1(Cl)C5(Cl)C24Cl (centres undefined),,3.24 µM (active)
CC(C)(C)CC(C)(C)c1ccc(O)cc1,inactive,
Cn1sc(Cl)cc1=O,inactive,
CCC(C)(C)c1ccc(O)c(C(C)(C)CC)c1,inactive,
CCCCCCCCc1ccc(O)cc1,inactive,
CCN1CCC2(CC1)COc1cc3c(cc12)N(C(=O)c1ccc(-c2ccc(-c4nnc(C)o4)cc2C)cc1)CC3,,29.9 µM (active)
ClCC(Cl)CCl,inactive,

# Read-out: Cyclin D2 (CCND2), CCND2 (gene 894)
# Test: LTEA_HepaRG_CCND2: Life Technologies and Expression Analysis (LTEA) Assay for Cyclin D2 (CCND2) using HepaRG (AID 2283449);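 further: CCND2 transcript measured by TaqMan qRT-PCR and normalised to three housekeeping genes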
# Conditions: mRNA level, 48 h; actives raise or lower the signal
# In short: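 Chemicals in 0.5% DMSO, eight half-log concentrations from 100 uM top, were applied in duplicate for 48 h to human HepaRG cells in serum-free induction medium. CCND2 mRNA by TaqMan qRT-PCR, normalised to ACTB/GAPDH/POLR2A; bidirectional fit versus DMSO.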
SMILES,outcome,AC50
O=c1[nH]c(=O)[nH]c(=O)[nH]1,inactive,
O=[N+]([O-])c1ccc(O)c([N+](=O)[O-])c1,inactive,
O=C(O)C(F)(F)C(F)(F)C(F)(F)C(F)(F)C(F)(F)C(F)(F)C(F)(F)C(F)(F)C(F)(F)C(F)(F)F,inactive,
Cc1ccccc1N,inactive,
O=C(O)C(F)(F)C(F)(F)C(F)(F)C(F)(F)C(F)(F)C(F)(F)F,inactive,
CCC(=O)C(CC(C)N(C)C)(c1ccccc1)c1ccccc1 (centres undefined),inactive,
O=C1C2(Cl)C3(Cl)C4(Cl)C(Cl)(Cl)C5(Cl)C3(Cl)C1(Cl)C5(Cl)C24Cl (centres undefined),,91.9 µM (active)
CN(C)N=O,inactive,
Oc1cccc2cccnc12,inactive,
C=C(C)C(=O)[O][Sn]([CH2]CCC)([CH2]CCC)[CH2]CCC,inactive,
C=CC(=O)OCCCCCC(C)C,inactive,
CC(C)(C)c1cc(O)ccc1O,inactive,
CC(C)(c1ccccc1)c1ccc(O)c(C(C)(C)c2ccccc2)c1,inactive,
CC(C)(OO)c1ccccc1,inactive,
ClC1(Cl)C2(Cl)C3(Cl)C4(Cl)C(Cl)(Cl)C5(Cl)C3(Cl)C1(Cl)C5(Cl)C24Cl (centres undefined),inactive,
Cn1sc(Cl)cc1=O,inactive,
CCC(C)(C)c1ccc(O)c(C(C)(C)CC)c1,inactive,
CCN1CCC2(CC1)COc1cc3c(cc12)N(C(=O)c1ccc(-c2ccc(-c4nnc(C)o4)cc2C)cc1)CC3,,46.8 µM (active)
ClCC(Cl)CCl,inactive,

# Read-out: catalase (CAT), CAT (gene 847)
# Test: LTEA_HepaRG_CAT: Life Technologies and Expression Analysis (LTEA) Assay for catalase (CAT) using HepaRG (AID 2283452);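 on AC50: TaqMan qRT-PCR signal normalized to ACTB GAPDH and POLR2A housekeeping genes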
# Conditions: mRNA level, 48 h; actives raise or lower the signal
# In short: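 HepaRG cells in serum-free induction medium, 0.5% DMSO vehicle, exposed 48 h in duplicate over 8 half-log concentrations from 100 uM. CAT mRNA measured by qRT-PCR, normalized to ACTB, GAPDH, POLR2A; bidirectional fit versus DMSO.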
SMILES,outcome,AC50
O=c1[nH]c(=O)[nH]c(=O)[nH]1,inactive,
O=[N+]([O-])c1ccc(O)c([N+](=O)[O-])c1,,13.2 µM (active)
O=C(O)C(F)(F)C(F)(F)C(F)(F)C(F)(F)C(F)(F)C(F)(F)C(F)(F)C(F)(F)C(F)(F)C(F)(F)F,inactive,
Cc1ccccc1N,inactive,
O=C(O)C(F)(F)C(F)(F)C(F)(F)C(F)(F)C(F)(F)C(F)(F)F,inactive,
CCC(=O)C(CC(C)N(C)C)(c1ccccc1)c1ccccc1 (centres undefined),inactive,
O=C1C2(Cl)C3(Cl)C4(Cl)C(Cl)(Cl)C5(Cl)C3(Cl)C1(Cl)C5(Cl)C24Cl (centres undefined),,93.5 µM (active)
CN(C)N=O,inactive,
Oc1cccc2cccnc12,inactive,
C=C(C)C(=O)[O][Sn]([CH2]CCC)([CH2]CCC)[CH2]CCC,inactive,
C=CC(=O)OCCCCCC(C)C,inactive,
CC(=O)[O][Hg][c]1ccccc1,,13.3 µM (active)
CC(C)(C)c1cc(O)ccc1O,inactive,
CC(C)(c1ccccc1)c1ccc(O)c(C(C)(C)c2ccccc2)c1,,60.7 µM (active)
NC(=O)O,inactive,
CC(C)(OO)c1ccccc1,inactive,
ClC1(Cl)C2(Cl)C3(Cl)C4(Cl)C(Cl)(Cl)C5(Cl)C3(Cl)C1(Cl)C5(Cl)C24Cl (centres undefined),inactive,
CC(C)(C)CC(C)(C)c1ccc(O)cc1,,2.44 µM (active)
Cn1sc(Cl)cc1=O,inactive,
CCC(C)(C)c1ccc(O)c(C(C)(C)CC)c1,inactive,
CCCCCCCCc1ccc(O)cc1,inactive,
CCN1CCC2(CC1)COc1cc3c(cc12)N(C(=O)c1ccc(-c2ccc(-c4nnc(C)o4)cc2C)cc1)CC3,,21.1 µM (active)
ClCC(Cl)CCl,inactive,
